Test [1] can be described thus: Quantitative highthroughput screen to assess conditional lethalithy of NOMO1 cells grown in Human Plasma-Like Medium with dialyzed fetal bovine serum (HPLM+ds) (AID 1963878). Also: nearly all actives have a fitted effect of over 35% in size. Also: potency is read from the fitted curve at half-maximal effect.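 As to viability: 100% = DMSO wells and 0% = empty wells on each plate.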 The method in brief: (§1)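 Each medium arm—HPLM with 10% dialyzed FBS, or RPMI1640 with 5 mM glucose and 10% untreated or dialyzed FBS—was screened against an 11-point, 3-fold compound titration for 48 h at 37 °C, with CellTiter-Glo luminescence as endpoint.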

The nature of test [2]: Quantitative highthroughput screen to assess conditional lethalithy of P12 Ichikawa cells grown in RPMI1640 with dialyzed fetal bovine serum (RPMI+ds) (AID 1963880). Also: nearly all actives have a fitted effect of over 35% in size. Also: potency is read from the fitted curve at half-maximal effect.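 As to viability: 100% = DMSO wells and 0% = empty wells on each plate.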 The settings on record: Potency: P12-Ichikawa viability. The method in brief:
as §1

Test [3] in a line: Quantitative highthroughput screen to assess conditional lethalithy of SEM cells grown in RPMI1640 with unreated serum (RPMI+s) (AID 1963883). Also: nearly all actives have a fitted effect of over 35% in size. Also: potency is read from the fitted curve at half-maximal effect.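 As to viability: 100% = DMSO wells and 0% = empty wells without cells.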 The method in brief:
as §1

Test [4] can be described thus: Quantitative highthroughput screen to assess conditional lethalithy of SEM cells grown in RPMI1640 with dialyzed fetal bovine serum (RPMI+ds) (AID 1963884). Also: nearly all actives have a fitted effect of over 35% in size. Also: potency is read from the fitted curve at half-maximal effect.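 As to viability: series mostly up to about 46 µM; 100% = DMSO control wells and 0% = empty wells without cells.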 The method in brief: as §1
Test [5] can be described thus: Cellular viability qHTS for adrenocortical cancer (ACC) cell line SW-13 (AID 1963989).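 Also: cells grown in serum-free medium with ITS supplement; % is scaled to controls: 0 for no effect and ±100 for the full control effect; nearly all actives have a fitted effect of over 65% in size.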 The settings on record: SW-13 ACC cells viability, CellTiter-Glo, 48 h; activity (max response): stronger effect = lower value. The method in brief:
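Viability was read as CellTiter-Glo luminescence after 48 h compound treatment (up to 46 uM final) of SW-13 cells grown serum-free; titration curves were fit with a four-parameter logistic model to give IC50 and efficacy.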
(In general: qHTS replaces the single test concentration by a dilution series.)

Test [6] is described as follows: Cellular viability qHTS for adrenocortical cancer (ACC) cell line NCI-H295R (AID 1963990).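 Also: 0% = DMSO only wells and -100% = full killing with cytotoxic reference compound; nearly all actives have a fitted effect of over 60% in size.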 The method in brief:
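CellTiter-Glo ATP luminescence, read 48 h after compound addition, measured viability of NCI-H295R adrenocortical cells grown serum-free with ITS. Final concentrations spanned up to 46 uM. Data normalized to DMSO and doxorubicin, fitted for IC50 and maximal response.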

Test [7] in a line: Quantitative highthroughput screen to assess conditional lethalithy of P12 Ichikawa cells grown in Human Plasma-Like Medium with dialyzed fetal bovine serum (HPLM+ds) (AID 1963879). Also: nearly all actives have a fitted effect of over 35% in size. Also: potency is read from the fitted curve at half-maximal effect. As to viability: series mostly up to about 46 µM. The settings on record: Potency: viability. The method in brief: as §1
Test [8] can be described thus: Quantitative highthroughput screen to assess conditional lethalithy of SEM cells grown in Human Plasma-Like Medium with dialyzed fetal bovine serum (HPLM+ds) (AID 1963882). Also: nearly all actives have a fitted effect of over 35% in size. Also: potency is read from the fitted curve at half-maximal effect. As to viability: series mostly up to about 46 µM. The method in brief:
as §1

Test [9] is described as follows: Quantitative highthroughput screen to assess conditional lethalithy of P12 Ichikawa cells grown in RPMI1640 with untreated serum (RPMI+s) (AID 1963881). Also: nearly all actives have a fitted effect of over 35% in size. Also: potency is read from the fitted curve at half-maximal effect.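 As to viability: series mostly up to about 46 µM; 100% = DMSO wells and 0% = empty wells without cells.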 The settings on record: Potency: viability. In outline:
as §1

Several values for one entry are separate records, joined by “and”; a condition that tells them apart may be missing. Equal values may be shown once. Results filed as inconclusive are left out. A number with no mark means an inactive call. Activity calls are given as the source filed them. Calls follow the shape of the dose curve; as a rule, active = well fitted curve in the direction sought with a large enough effect; inconclusive = small, poorly fitted or top-dose-only effect, or another doubt; inactive = no such curve, though single readings can be large; an effect the other way counts as inactive or inconclusive.

This is an account of results in PubChem BioAssay (NCATS).

For the compound `CCC[C@H](NC(=O)C(C#N)=Cc1cccc(Br)n1)c1ccccc1`, the Potency in test [1] is 20.9 µM (active); in [2], 26.4 µM (active).
Turning to `Cn1cnc2c1c(=O)[nH]c(=O)n2C`, the Potency in test [1] was 20.9 µM (active); in test [3], 18.7 µM (active); in [4] it was 23.5 µM (active). The activity (max response) in [5] is 4.02% and 2.06%. For the same compound, the Potency result in [6] was “inactive”.
`CC=C(C)C(=O)O[C@H]1C(C)=C[C@]23C(=O)[C@@H](C=C(CO)[C@@H](O)[C@]12O)[C@H]1[C@@H](C[C@H]3C)C1(C)C`: in test [7], the Potency result was “inactive”.
Regarding `Nc1nc(F)nc2c1ncn2[C@@H]1O[C@H](COP(=O)(O)O)[C@@H](O)[C@H]1O`, the Potency is 9.35 µM (active) in test [1], 1.48 µM (active) in [8], 8.33 µM (active) in [3] and 1.87 µM (active) in [4].
For `CON=C(C(=O)N[C@@H]1C(=O)N2C(C(=O)O)=C(CSC(=O)c3ccco3)CS[C@H]12)c1csc(N)n1`, the Potency result in test [7], in test [2], in test [9], in test [8], in test [3] and in [4] was “inactive” throughout.
In the case of `COc1cc(OC)c(C=CS(=O)(=O)Cc2ccc(OC)c(NCC(=O)O)c2)c(OC)c1`, the Potency in test [7] was 0.264 µM (active); in test [2], 0.166 µM (active); in test [9] it was 0.235 µM (active); in test [3], 0.209 µM (active); in [4], 0.118 µM (active).
Consider `CO[C@H]1O[C@@H]2O[C@@]3(C)CC[C@@H]4[C@@H](C)CC[C@@H]([C@H]1C)[C@@]24OO3`, for which, in test [7], the Potency result is “inactive”. Besides, the Potency was 14.8 µM (active) in [2] and 16.6 µM (active) in [9].
Turning to `CC(C)n1c(C=C[C@H](O)C[C@H](O)CC(=O)O)c(-c2ccc(F)cc2)c2ccccc21`, the Potency is 5.9 µM (active) in test [7], 4.69 µM (active) in test [2] and 4.69 µM (active) in test [9].
As for `C[C@H](NCc1ccc(OCc2cccc(F)c2)cc1)C(N)=O`, the Potency in test [1] is 20.9 µM (active); in [8], 0.469 µM (active); in test [3], 0.662 µM (active); in test [4], 0.332 µM (active).
For the compound `C=CCc1ccc(O)c(-c2ccc(O)c(CC=C)c2)c1`, the Potency is 0.132 µM (active) in [7], 0.526 µM (active) in test [2] and 1.05 µM (active) in test [9].
As to `CO[C@@H]1[C@@H](O)[C@H](O)[C@@H](n2c3c(Cl)cccc3c3c4c(c5c6cccc(Cl)c6[nH]c5c32)C(=O)NC4=O)O[C@@H]1CO`, the Potency in test [7] is 0.296 µM (active); in [2] it was 0.264 µM (active); in [9], 0.235 µM (active); in test [8], 0.59 µM (active); in test [3], 0.235 µM (active); in [4] it was 0.469 µM (active).
Turning to `Cc1cc(OCCCS(C)(=O)=O)cc(C)c1-c1cccc(COc2ccc3c(c2)OC[C@H]3CC(=O)O)c1`, the Potency result in test [1] and in test [8] was “inactive” each time.
Take `Cc1cnn(C)c1C(=O)Nc1cc(Nc2ccc3c(C=Cc4ccccn4)n[nH]c3c2)ccc1F`: the Potency in test [1] is 16.6 µM (active); in test [7], 20.9 µM (active); in test [8] it was 2.96 µM (active); in test [4], 2.64 µM (active).
Consider `COc1cc(CNC(=O)CCCCC=CC(C)C)ccc1O`, for which the Potency in test [7] was 0.332 µM (active); in [2], 0.418 µM (active); in [9], 0.833 µM (active); in test [3], 0.526 µM (active).
Take `CC(C)NC[C@@H](C(=O)N1CCN(c2ncnc3c2[C@H](C)C[C@H]3O)CC1)c1ccc(Cl)cc1`: the Potency is 14.8 µM (active) in test [1], 0.296 µM (active) in [3] and 0.296 µM (active) in test [4].
With `CC[C@H]1OC(=O)[C@H](C)[C@@H](O[C@H]2C[C@@](C)(OC)[C@@H](O)[C@H](C)O2)[C@H](C)[C@@H](O[C@@H]2O[C@@H](C)C[C@H](N(C)C)[C@@H]2O)[C@](C)(O)C[C@@H](C)C(=O)[C@H](C)[C@@H](O)[C@]1(C)O`, the Potency in test [1] is 9.35 µM (active); in test [7], 16.6 µM (active); in test [3], 10.5 µM (active).
As to `Cc1[nH]c(C=C2C(=O)Nc3ccc(S(=O)(=O)N(C)c4cccc(Cl)c4)cc32)c(C)c1C(=O)N1CCN(C)CC1`, the Potency in [7] was 18.7 µM (active); in [2], 14.8 µM (active); in [9], 18.7 µM (active); in test [8], 13.2 µM (active); in [3], 11.8 µM (active); in test [4], 6.62 µM (active).
Regarding `CN(C)C(=N)N=C(N)N`, in [7], the Potency is 26.4 µM (active).
Consider `COc1ccc(-c2oc3cc(OC)ccc3c2C(=O)c2ccc(C#N)cc2)cc1`, for which the Potency is 1.87 µM (active) in test [7], 2.96 µM (active) in test [2] and 1.32 µM (active) in test [9]. Moreover, the Potency result in [8], in [3] and in test [4] was “inactive” in each case.
As to `CCOC1OC(=O)C[C@H]1NC(=O)[C@@H]1CCCN1C(=O)[C@@H](NC(=O)c1ccc(N)c(Cl)c1)C(C)(C)C` (stereo not given in full), the Potency in test [7] was 1.66 µM (active); in test [2], 3.32 µM (active); in [9], 1.87 µM (active). For the same compound, the Potency result in test [8], in test [3] and in test [4] was “inactive” each time.
As for `CC(=O)O[C@]1(C(C)=O)CC[C@H]2[C@@H]3C=C(Cl)C4=CC(=O)[C@@H]5C[C@H]5[C@]4(C)[C@@H]3CC[C@@]21C`, the Potency was 2.96 µM (active) in test [7], 2.35 µM (active) in test [2] and 2.96 µM (active) in test [9]. In addition, the Potency entry in test [8], in test [3] and in test [4] was “inactive” throughout.
For `CO[C@H]1C[C@@H]2CC[C@@H](C)[C@@](O)(O2)C(=O)C(=O)N2CCCC[C@@H]2C(=O)O[C@H]([C@H](C)C[C@@H]2CC[C@H](OC(=O)C(C)(CO)CO)[C@H](OC)C2)CC(=O)[C@H](C)C=C(C)[C@@H](O)[C@@H](OC)C(=O)[C@H](C)C[C@H](C)C=CC=CC=C1C`, the Potency in [7] is 6.62 µM (active).
Take `CC(C)[N+]1(C)[C@@H]2CC[C@H]1CC(OC(=O)C(CO)c1ccccc1)C2` (stereo not given in full): the figures for the Potency in [1] and in test [8] were 13.2 µM (active) and 9.35 µM (active), respectively.
In the case of `CCCCCN=C(N)NN=Cc1c[nH]c2ccc(OC)cc12`, the Potency in test [7] was 13.2 µM (active); in [2], 14.8 µM (active); in [9], 13.2 µM (active); in test [3] it was 11.8 µM (active).
